Measured values taken from PubChem BioAssay (NCI).
This is part of a sample that, as a whole, favours compounds with a hit. Of some 83,000 tested, about 20% had one in any assay.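 Step 1: grow cells in 96-well plates. Step 2: add test compound at a single concentration. Step 3: incubate 48 h. Step 4: record percent growth.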 A number with no mark means an inactive call. The source made the active and inactive calls. The calls were made as follows: active = growth percent below 10; inactive = the rest.

Each compound was assayed on HL-60(TB) leukemia (assay: NCI-60 one-dose screen, 48 h (100 = growth as untreated, 0 = no growth, -100 = all killed)). Settings: 10 µM unless noted.

**Q.** `C/C(=N\Nc1cc(C)nc2ccc(Br)cc12)c1ccc([N+](=O)[O-])cc1` was tested. Which growth did it give?
**A.** -37.4% (active)

**Q.** How did the growth turn out when `Oc1ccc(Cl)cc1Cc1cc(Cl)cc(Cl)c1O` was run?
**A.** -11.1% (active)

**Q.** Which growth does the source give for `CCC(C)(C)c1cc(O)c(C(C)(C)CC)cc1O` here?
**A.** -9.67% (active)

**Q.** Which growth does the source give for `c1ccc2[nH]c(-c3ccc(OCCCCCOc4ccc(-c5nc6ccccc6[nH]5)cc4)cc3)nc2c1` here?
**A.** -45.7% (active)

**Q.** With `Cc1nnc(/N=C2\NC(=O)/C(=C/c3ccsc3)S2)s1` as the compound, how does the growth read?
**A.** 102%

**Q.** `O=C(NOC1OC(CO)C(O)C(O)C1O)Nc1ccccc1` (stereo not given) was tested. Which growth did it give?
**A.** 74.5%

**Q.** For `C[C@H](NC(=O)c1snnc1C1CC1)c1c(F)cccc1Cl`, which growth is on record?
**A.** 146%

**Q.** `Cc1onc(-c2c(F)cccc2Cl)c1-c1ncc(-c2ccc(Cl)cc2)o1` was tested. Which growth did it give?
**A.** 36.4%

**Q.** With `C[C@]12C[C@H](O)[C@H]3[C@@H](CCC4=CC(=O)CC[C@@]43C)[C@@H]1CC[C@@H]2C(=O)CO` as the compound, how does the growth read?
**A.** 81.8%

**Q.** With `COc1ccc(/C=C/c2c(C(=O)/C=C/c3ccc(C(F)(F)F)cc3)c(C)nc3ccccc23)cc1` as the compound, how does the growth read?
**A.** -21.7% (active)

**Q.** How did the growth turn out when `c1ccn2nnnc2c1` was run?
**A.** 116%

**Q.** With `C[C@@H](Nc1cc(F)cc(F)c1)c1cc(C(=O)N(C)C)cc2c(=O)cc(N3CCOCC3)oc12` as the compound, how does the growth read?
**A.** 40.9%

**Q.** How did the growth turn out when `CCN1CCN(c2nc(NNC(=O)c3cccc(OC)c3)nc(N3CCN(C(c4ccccc4)c4ccccc4)CC3)n2)CC1` was run?
**A.** 28.4%

**Q.** For `Clc1ccc(-c2cc(-c3ccccc3)nc(N3CCN(CCCNc4ccnc5cc(Cl)ccc45)CC3)n2)cc1`, which growth is on record?
**A.** -39% (active)

**Q.** How did the growth turn out when `CC1OC2CC(=O)OC2C2=C1C(=O)c1c(O)c3c(c(O)c1C2=O)C1CC(O)C3(O)C(C)O1` (stereo not given) was run?
**A.** -26.7% (active)

**Q.** `O=C(/C=C/C=C/c1c(C2CC2)nc2ccccc2c1-c1ccc(F)cc1)c1cccs1` was tested. Which growth did it give?
**A.** -17.5% (active)

**Q.** With `CSCC[C@@H]1C(=O)N(C)[C@H](C(C)(C)C)N1C(=O)c1ccccc1` as the compound, how does the growth read?
**A.** 110%

**Q.** With `C[n+]1c(/C=C\C=C\N2CCCCC2)sc2ccccc21` as the compound, how does the growth read?
**A.** -37.3% (active)

**Q.** How did the growth turn out when `Cn1cc(-c2csc(-c3c[nH]c4ncccc34)n2)c2cc(F)cnc21` was run?
**A.** 79.8%

**Q.** For `O=C(/C=C/c1cccc(Cl)c1)c1cccc(OCCCOc2cccc(C(=O)/C=C/c3cccc(Cl)c3)c2)c1`, which growth is on record?
**A.** 93.1%

**Q.** For `COc1ccc(NC(=O)/C=C(C)/C=C/C=C(C)/C=C/C2=C(C)CCCC2(C)C)cc1`, which growth is on record?
**A.** 5.62% (active)

**Q.** With `CC[N+](CC)=c1ccc2nc3c(cc(NCc4ccccc4)c4ccccc43)oc-2c1` as the compound, how does the growth read?
**A.** -41.2% (active)

**Q.** `C/C(=C\c1ccc2ccccc2c1)[N+](=O)[O-]` was tested. Which growth did it give?
**A.** -25.7% (active)

**Q.** How did the growth turn out when `C=CCOC(=O)C1=C(C)N(CC)C(=O)N(CC)C1c1c(Cl)n(C)c2ccccc12` (stereo not given) was run?
**A.** 96.9%

**Q.** Which growth does the source give for `COc1ccc2c(c1)c(-c1nonc1-c1c[nH]c3ccc(Br)cc13)cn2C` here?
**A.** 53.2%

**Q.** With `C#CC[C@@H]1C[C@]2(C)[C@H]3CC[C@@H]4[C@H]5C(C(=C)C)CC[C@]5(C(=O)NCCN(CCN)CCN)CC[C@@]4(C)[C@]3(C)CC[C@H]2C(C)(C)[C@H]1OC(C)=O` (stereo not given in full) as the compound, how does the growth read?
**A.** 41.5%

**Q.** For `CN(C)c1ccc(C(=C2C=CC(=[N+](C)C)C=C2)c2ccc(N(C)C)cc2)cc1` (tested in a mixture with another compound), which growth is on record?
**A.** -51.3% (active)

**Q.** Which growth does the source give for `COc1ccc(C(=S)N2CCN(c3cccc(Cl)c3)CC2)cc1` here?
**A.** 130%

**Q.** With `C#Cc1ccc(NC(=O)Cc2ccc(/C=C/C(=O)c3nccn3C)cc2)cc1` as the compound, how does the growth read?
**A.** 16.5%

**Q.** How did the growth turn out when `O=C(C(=O)c1ccc2c(c1)OCO2)c1ccc2c(c1)OCO2` was run?
**A.** 62.3%

**Q.** With `COc1cc(N)c2nccc(C)c2c1OC` as the compound, how does the growth read?
**A.** 96.2%

**Q.** With `COc1cc(/C=C/C(=O)c2ccccc2O)ccc1OCCCOc1cc2c(cc1OC)C(=O)N1CCC[C@H]1C=N2` as the compound, how does the growth read?
**A.** -27.4% (active)

**Q.** Which growth does the source give for `Cc1cc(SCc2ccccc2)nc(N)n1` here?
**A.** 119%

**Q.** With `Oc1c(Br)cc(Br)c2ccc(Cn3cc(-c4ccc(C(F)(F)F)cc4)nn3)nc12` as the compound, how does the growth read?
**A.** -5.83% (active)

**Q.** Which growth does the source give for `CC1NC(=S)NC(=O)/C1=C/c1cc(=O)oc2c1ccc1ccccc12` (stereo not given) here?
**A.** 102%

**Q.** `CC1(C)CC[C@]23CC[C@]4(C)[C@H](CC[C@@H]5[C@@]6(C)CCCNC(C)(C)[C@@H]6CC[C@]54C)[C@H]2[C@H]1OC3` was tested. Which growth did it give?
**A.** -65.5% (active)

**Q.** With `FC(F)(F)C1=NNC(c2ccc3ccccc3c2)=NN1` as the compound, how does the growth read?
**A.** 101%

**Q.** Which growth does the source give for `Oc1c(CN2CCN(c3ccccc3F)CC2)cc(Br)c2cccnc12` here?
**A.** -34.4% (active)

**Q.** With `O=C1CN(CCN2CC(=O)NC(=O)C2)CC(=O)N1` as the compound, how does the growth read?
**A.** 88%

**Q.** `Cc1c(Br)cccc1NC(=O)c1sc2nc3c(cc2c1N)CN(Cc1ccccc1)CC3` was tested. Which growth did it give?
**A.** -30.5% (active)
